High-throughput results from PubChem.
Rows were chosen to be rich in hits. Some 2.2% of all compounds tested hit in one or more screens of this group.
NPR2 activator = GC-B (human) receptor activation; P20594; HEK293-GC-B cells, CNP EC30, cGMP TR-FRET; 0% at EC30 CNP, 100% saturating CNP; activation, % at 10 µM; 370,000 compounds, 0.11% hits; AID 1920062;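 active means activation at 10 µM reaching about 35% in either raw or pattern-adjusted values, limit read from the data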
proKLK7 act = activates the human kallikrein-7 zymogen; purified proKLK7, EDANS-DABCYL substrate fluorescence; 100% is mature enzyme control, 0% vehicle; activation, % at 7 µM; 370,000 compounds, 0.9% hits; AID 652039;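 active means activation above the mean of all tested compounds plus 3 SD, computed per campaign excluding outliers beyond control limits, cut at about 13% in these data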
GC-A act = GC-A (human) enzyme activation; P16066; HEK293 GC-A cells, cGMP TR-FRET, EC30 ANP; 0% at EC30 ANP, 100% saturating ANP; activation, % at 10 µM; 370,000 compounds, 0.14% hits; AID 1671463; in the data active means activation above about 40%
Target sequence (P16066 whole entry, looked up): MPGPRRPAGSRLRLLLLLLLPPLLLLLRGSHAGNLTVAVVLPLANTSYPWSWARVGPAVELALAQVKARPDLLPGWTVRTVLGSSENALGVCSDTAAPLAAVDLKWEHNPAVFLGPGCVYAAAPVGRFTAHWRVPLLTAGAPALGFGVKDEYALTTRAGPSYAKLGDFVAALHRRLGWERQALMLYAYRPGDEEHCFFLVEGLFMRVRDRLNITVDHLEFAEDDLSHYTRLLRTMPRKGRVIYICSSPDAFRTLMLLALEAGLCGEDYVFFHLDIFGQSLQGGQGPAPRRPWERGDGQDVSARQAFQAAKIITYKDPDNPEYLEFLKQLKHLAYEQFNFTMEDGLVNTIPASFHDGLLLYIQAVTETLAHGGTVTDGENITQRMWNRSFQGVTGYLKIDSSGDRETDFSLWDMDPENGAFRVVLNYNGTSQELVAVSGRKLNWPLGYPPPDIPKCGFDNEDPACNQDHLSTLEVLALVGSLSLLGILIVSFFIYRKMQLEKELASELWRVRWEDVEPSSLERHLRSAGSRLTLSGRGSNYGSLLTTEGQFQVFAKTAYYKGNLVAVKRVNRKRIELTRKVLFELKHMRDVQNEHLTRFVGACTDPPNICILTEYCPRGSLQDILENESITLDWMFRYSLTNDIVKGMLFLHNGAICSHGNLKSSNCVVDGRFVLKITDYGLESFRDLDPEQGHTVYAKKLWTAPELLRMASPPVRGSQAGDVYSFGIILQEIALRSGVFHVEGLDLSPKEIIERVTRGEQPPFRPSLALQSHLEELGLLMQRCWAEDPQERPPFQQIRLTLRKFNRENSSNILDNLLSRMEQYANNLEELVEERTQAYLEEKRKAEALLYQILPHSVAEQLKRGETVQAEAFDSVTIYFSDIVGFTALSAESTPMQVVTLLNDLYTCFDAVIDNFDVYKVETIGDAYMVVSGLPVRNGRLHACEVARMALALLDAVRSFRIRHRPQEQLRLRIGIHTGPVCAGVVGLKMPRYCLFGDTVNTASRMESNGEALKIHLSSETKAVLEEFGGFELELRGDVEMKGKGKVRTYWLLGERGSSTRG
ADAM10 inh = ADAM10 inhibition, QFRET primary screen. O14672. recombinant ADAM10, EDANS/DABCYL FRET peptide cleavage, 3 h. inhibition, % at 7 µM. 370,000 compounds, 0.62% hits;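 active means inhibition above a per-campaign cutoff equal to the mean of compounds falling between control-based bounds plus 3 SD, cut at about 20% in these data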
ADAM17 inh = ADAM17 inhibition, QFRET primary screen; recombinant ADAM17, EDANS/DABCYL FRET peptide cleavage; 370,000 compounds, 0.83% hits; P78536; inhibition, % at 6.95 µM;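 active means inhibition above the mean of compounds lying between control limits plus 3 SD, set per campaign, cut at about 8.5% in these data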
proKLK7 act conf = proKLK7 activation, confirmation. activation, % at 7 µM. AID 686949. 3,200 compounds, 68% hits. shares compounds with proKLK7 act. purified proKLK7, EDANS-DABCYL substrate fluorescence; scaled: vehicle 0, mature enzyme 100;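 active means activation, as change over the incubation, above the mean of all tested compounds plus 3 SD, cut at about 13% in these data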
EDANS interfere = optically interferes with EDANS-DABCYL signal, flagging KLK7 hits. shares compounds with proKLK7 act. EDANS-DABCYL substrate fluorescence interference, no enzyme, 4 h; solvent 0%, active enzyme control 100%. activation, % at 7 µM. 3,200 compounds, 80% hits. AID 686952;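 active means activation above the all-compound mean plus 3 SD, ignoring values outside control-based bounds, cut at about 4.8% in these data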;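 further: value is the 4 h activation minus the activation read at time zero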
Each line names hits and unclear results; the compound was inactive in the other large screens (follow-up assays come after a bar, where shown).

O=C(NC1CCCCN(Cc2cccc(C(F)(F)F)c2)C1=O)c1ccc(Cl)c(Cl)c1 (configuration not stated)	none
O=C(NCCN1CCOCC1)c1cc2c(=O)n3ccccc3nc2n1Cc1ccccc1	proKLK7 act 41 | proKLK7 act conf 81 | EDANS interfere 73
CC(C)(C)c1cc(C(=O)NN)n(Cc2ccc(F)cc2)n1	none
COC(=O)[C@]12C[C@H](CC(=O)NCc3ccc(C)o3)C(=O)N(CCc3ccc(OC)c(OC)c3)C1=C[C@H](C(C)C)O[C@@H]2C1CC1	none
OC(c1ccc(F)cc1)c1nc(-c2cccc(C(F)(F)F)c2)cs1 (configuration not stated)	none
COc1ccc2oc(=O)c(C(=O)N3CCN(c4ccccc4)CC3)cc2c1	none
Cc1ccc2nc(NCC(N)=O)nc(-c3ccccc3)c2c1	proKLK7 act 29.9 | proKLK7 act conf 22.0 | EDANS interfere 33.6
Cc1ccc2nc(NCCC(=O)O)nc(-c3ccccc3)c2c1	none
O=C1Nc2ccc(S(=O)(=O)N(CCO)CCO)c3cccc1c23	proKLK7 act 44.6 | proKLK7 act conf 42.1 | EDANS interfere 50.4
COc1ccc(CCn2c(=N)c(C(=O)NCCN3CCOCC3)cc3c(=O)n4ccccc4nc32)cc1OC	none
COc1ccc(/C=N/NC(=O)c2cc(-c3ccccc3)nc3ccccc23)c(OC)c1	proKLK7 act 274.8 | proKLK7 act conf 171.2 | EDANS interfere 219.7
Cc1cc(OC(C)C(=O)NCC2CCC(C(=O)O)CC2)c2c(C)cc(=O)oc2c1 (configuration not stated)	proKLK7 act 13 | proKLK7 act conf inactive | EDANS interfere 12
CCCCc1cc(=O)oc2c(CN(C)C)c(O)ccc12	proKLK7 act 55 | proKLK7 act conf 63 | EDANS interfere 66
O=c1oc2cc(O)ccc2cc1-c1nc2ccccc2o1	proKLK7 act 108.3 | proKLK7 act conf 61.3 | EDANS interfere 73.0
CC(C)(C)NC(=O)C[C@H]1C[C@H](C(=O)N2CCCCC2)[C@@]2(C)c3[nH]c4cc(-c5ccco5)ccc4c3CCN2C1=O	proKLK7 act 77 | proKLK7 act conf 74 | EDANS interfere 79
NC(=S)NNc1ccnc2cc(Cl)ccc12	proKLK7 act 15.8 | proKLK7 act conf 20.0 | EDANS interfere 20.7
O=C(CSC1CS(=O)(=O)c2cc([N+](=O)[O-])ccc21)NNC(=O)c1ccc(Cl)cc1 (configuration not stated)	none
CCOC(=O)C1=C(C)NC(C)=C(C(=O)OC)C1c1cccc([N+](=O)[O-])c1 (configuration not stated)	none
CC1(c2ccncc2)Nc2ccccc2-c2nc3ccccc3n21 (configuration not stated)	proKLK7 act 57.3 | proKLK7 act conf inactive | EDANS interfere inactive
CCC[C@@H](NS(=O)(=O)c1ccc(C)cc1)C(=O)Oc1ccc2c3c(c(=O)oc2c1)CCC3	proKLK7 act 41.8 | proKLK7 act conf 631.0 | EDANS interfere 536.1
N#CCC[C@@H]1CC[C@]2(CCCN(S(=O)(=O)c3ccccc3)C2)O1	none
CN(C)/C=N/c1nc2nccc(-c3cccc(Cl)c3)n2n1	proKLK7 act 14.6 | proKLK7 act conf 34.0 | EDANS interfere 45.4
COc1ccccc1N1CCN(N=Cc2ccccc2Br)CC1	none
Cc1cc(C)n2ncc(C(=O)Nc3ccc4c(c3)CCC4)c2n1	none (no result: proKLK7 act)
CCC(=O)N1c2ccc(S(=O)(=O)N(CCO)Cc3ccccc3)cc2CC1C (configuration not stated)	none
CCCNC(=S)Nc1ccc2nc(-c3ccccn3)c(-c3ccccn3)nc2c1	proKLK7 act 16.1 | proKLK7 act conf 44.2 | EDANS interfere 54.3
CC1CCCCN1C(=O)c1cc2c(=O)n3ccccc3nc2s1 (configuration not stated)	proKLK7 act 32 | proKLK7 act conf 40 | EDANS interfere 40
Cc1c(Cl)c([N+](=O)[O-])nn1CCCC(=O)Nc1cc(Oc2ccccc2)cc([N+](=O)[O-])c1	none
COc1cc2c(cc1OC)C(c1ccccc1)N(Cc1ccc(S(=O)(=O)NC(=O)c3ccco3)cc1)CC2 (configuration not stated)	proKLK7 act 29.4 | proKLK7 act conf inactive | EDANS interfere 7.1
CCn1c(=O)c2cc(C(=O)NCCC(C)C)sc2c2ccccc21	none
Cc1ccc2nc(-c3ccccc3N)[nH]c2c1	proKLK7 act 67.8 | proKLK7 act conf inactive | EDANS interfere inactive
O=C(CCS(=O)(=O)c1ccccc1)Nc1cc(Cl)ccc1F	none
O=C(CCc1ccccc1-c1ccccc1CCNC(=O)COCc1ccccc1)NCc1ccccc1	none
COc1ccc(CCNc2oc(COc3ccccc3F)nc2C#N)cc1OC	none
CCCc1cc(-n2ccnc2)n2c(nc3ccccc32)c1C#N	none
O=C1c2ccccc2NC(c2ccccc2)N1CCCN1CCOCC1 (configuration not stated)	proKLK7 act 14.7 | proKLK7 act conf inactive | EDANS interfere 10.4
CN1C(=O)C[C@@](C#N)(C(=O)NCC(F)(F)F)[C@H]1c1ccccc1	none
COc1cc(C=Nn2c(-c3cc(-c4ccccc4)n[nH]3)n[nH]c2=S)ccc1OC(C)=O	none
CCOC(=O)NN1C(=O)c2ccccc2NC12CCCC2	none
C=CCNC(=S)NNC(=O)c1cccn(Cc2ccc(Cl)cc2Cl)c1=O	proKLK7 act 21.8 | proKLK7 act conf 29.6 | EDANS interfere 28.2
Nc1nc2ncccn2c1-c1ccc(C(F)(F)F)cc1	proKLK7 act 26 | proKLK7 act conf 60 | EDANS interfere 63
NS(=O)(=O)c1ccc(N=Cc2c(O)n(-c3nccs3)c(=O)c3ccccc23)cc1	proKLK7 act 23 | proKLK7 act conf 18 | EDANS interfere 20
